Experimental data reported in PubChem BioAssay AID1159580 (chemical genetic matrix, 2015).
Values joined by “and” are separate entries in the source; they are usually repeats but may differ in a detail not shown here. Equal entries are not always repeated. Screen size: about 5,500 compounds; about 2,000 (36%) were called active. Another 18% or so got no clear call; they are omitted. Rule as the data show it: active = normalized growth mostly below about 0.91 (no sharp cut-off); inconclusive = no clear call, values can overlap the other calls; inactive = mostly above about 0.92. Some of the results follow.

Test: chemical genetic growth profiling, strain panel (AID 1159580);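 also: tested at 20 µM; growth read once vehicle control cultures reached saturation at 30 °C; 1 = growth at the plate median or of vehicle wells; lower values mean less growth of the strain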
Details: S. cerevisiae deletion strains, growth OD

Measured: normalized growth

Cc1ccc(C(=O)c2ccc(CC(=O)O)n2C)cc1
inactive: locus YAL021C, strain ccr4, hits give low values 1.03 | locus YAL026C, strain drs2, hits give low values 1.02 | locus YAL030W, strain snc1, hits give low values 1.01 | locus YBL061C, strain skt5, hits give low values 1.01 | locus YBR009C, strain hhf1, hits give low values 0.973 | locus YBR021W, strain FUR4, hits give low values 1.01 | locus YBR023C, strain chs3, hits give low values 1 | locus YBR229C, strain ROT2, hits give low values 1 | locus YBR231C, strain swc5, hits give low values 1.02 | locus YBR279W, strain paf1, hits give low values 1 | locus YCL011C, strain gbp2, hits give low values 0.999 | locus YCL016C, strain dcc1, hits give low values 0.996 | locus YCL029C, strain bik1, hits give low values 0.968 | locus YCL061C, strain MRC1, hits give low values 0.995 | locus YCL069W, strain vba3, hits give low values 0.986 | locus YCR088W, strain abp1, hits give low values 1 | locus YDL005C, strain med2, hits give low values 1.03 | locus YDL035C, strain GPR1, hits give low values 1.01 | locus YDL040C, strain nat1, hits give low values 1.01 | locus YDL074C, strain BRE1, hits give low values 1.01 | locus YDL101C, strain DUN1, hits give low values 1.01 | locus YDL134C, strain PPH21, hits give low values 0.996 | locus YDL185W, strain tfp1, hits give low values 0.977 | locus YDL192W, strain arf1, hits give low values 0.98 | locus YDR001C, strain nth1, hits give low values 1 | locus YDR069C, strain doa4, hits give low values 0.999 | locus YDR101C, strain arx1, hits give low values 0.985 | locus YDR137W, strain rgp1, hits give low values 1 | locus YDR150W, strain NUM1, hits give low values 1.01 | locus YDR159W, strain sac3, hits give low values 0.956 | locus YDR162C, strain NBP2, hits give low values 0.995 | locus YDR195W, strain ref2 1.03 | locus YDR297W, strain sur2, hits give low values 0.991 | locus YDR318W, strain mcm21, hits give low values 0.956 | locus YDR334W, strain swr1, hits give low values 1.01 | locus YDR335W, strain msn5, hits give low values 1.01 | locus YDR388W, hits give low values 0.972 | locus YDR392W, strain spt3, hits give low values 0.88 | locus YDR502C, strain sam2, hits give low values 0.97 | locus YEL003W, strain gim4, hits give low values 1.01 | locus YEL037C, strain rad23, hits give low values 0.999 | locus YEL061C, strain CIN8 (second series), hits give low values 0.999 | locus YEL061C, strain CIN8, hits give low values 0.998 | locus YER015W, strain faa2, hits give low values 1.01 | locus YER016W, strain bim1, hits give low values 0.999 | locus YER110C, hits give low values 0.969 | locus YER111C, strain swi4, hits give low values 1.01 | locus YER155C, strain BEM2 (second series), hits give low values 0.957 | locus YER155C, strain BEM2, hits give low values 0.996 | locus YER167W, strain BCK2, hits give low values 0.998 | locus YFR010W, strain ubp6, hits give low values 0.997 | locus YGL078C, strain dbp3, hits give low values 0.977 | locus YGL086W, strain mad1, hits give low values 0.985 | locus YGL167C, strain pmr1, hits give low values 1.01 | locus YGL173C, strain kem1, hits give low values 0.985 | locus YGL227W, strain vid30, hits give low values 1 | locus YGL240W, strain doc1, hits give low values 1.01 | locus YGL248W, strain PDE1, hits give low values 1.02 | locus YGL253W, strain hxk2, hits give low values 0.992 | locus YGR078C, strain PAC10, hits give low values 1 | locus YGR135W, strain pre9, hits give low values 0.97 | locus YGR229C, strain SMI1, hits give low values 1.01 | locus YGR252W, strain gcn5, hits give low values 0.975 | locus YHR013C, strain ard1, hits give low values 1.03 | locus YHR027C, strain rpn1, hits give low values 1.01 | locus YHR030C, strain SLT2, hits give low values 1 and 0.957 | locus YHR079C, strain IRE1 (second series), hits give low values 0.964 | locus YHR079C, strain IRE1, hits give low values 0.976 | locus YHR094C, strain hxt1, hits give low values 0.973 | locus YHR129C, strain ARP1, hits give low values 1 | locus YHR142W, strain chs7, hits give low values 1.02 | locus YHR200W, strain rpn10, hits give low values 0.979 | locus YIL066C, strain RNR3, hits give low values 1 | locus YIL073C, strain SPO22, hits give low values 0.924 | locus YIL125W, strain kgd1, hits give low values 0.985 | locus YIR030C, strain dcg1, hits give low values 0.978 | locus YJL092W, strain hpr5, hits give low values 1.02 | locus YJL095W, strain BCK1 (second series), hits give low values 1.02 | locus YJL095W, strain BCK1, hits give low values 1.01 and 0.969 | locus YJL115W, strain asf1, hits give low values 1.03 | locus YJL129C, strain trk1, hits give low values 1.02 | locus YJL134W, strain LCB3, hits give low values 1 | locus YJL154C, strain vps35, hits give low values 1.01 | locus YJL164C, strain tpk1, hits give low values 0.997 | locus YJL166W, strain qcr8, hits give low values 1.02 | locus YJL168C, strain set2, hits give low values 0.975 | locus YJL187C, strain SWE1 (second series), hits give low values 1 | locus YJR043C, strain POL32, hits give low values 0.995 | locus YJR066W, strain TOR1, hits give low values 0.929
